# Source: PubChem BioAssay (EPA / NIEHS)
# Results filed as inconclusive are left out. Where a structure was tested more than once in an assay, its records may differ in their call. The source made the active and inactive calls. Rule for the calls, unless noted: active = hit-call score of the fitted dose curve at least 0.9, where 1 is the maximum; inactive = score below 0.9.
# Legend:
# [1] = biological target: Nuclear respiratory factor 1 (Homo sapiens) (UniProt Q16656); assay: ATG_NRF1_CIS: Attagene CIS-FACTORIAL HepG2 Assay for human Nuclear Respiratory Factor 1 (NRF1) Orphan Gene (AID 2282987); conditions: HepG2 NRF1 cis-element reporter, Attagene multiplex; actives raise or lower the signal
# Nuclear respiratory factor 1 (Homo sapiens), sequence (Q16656 whole entry, looked up): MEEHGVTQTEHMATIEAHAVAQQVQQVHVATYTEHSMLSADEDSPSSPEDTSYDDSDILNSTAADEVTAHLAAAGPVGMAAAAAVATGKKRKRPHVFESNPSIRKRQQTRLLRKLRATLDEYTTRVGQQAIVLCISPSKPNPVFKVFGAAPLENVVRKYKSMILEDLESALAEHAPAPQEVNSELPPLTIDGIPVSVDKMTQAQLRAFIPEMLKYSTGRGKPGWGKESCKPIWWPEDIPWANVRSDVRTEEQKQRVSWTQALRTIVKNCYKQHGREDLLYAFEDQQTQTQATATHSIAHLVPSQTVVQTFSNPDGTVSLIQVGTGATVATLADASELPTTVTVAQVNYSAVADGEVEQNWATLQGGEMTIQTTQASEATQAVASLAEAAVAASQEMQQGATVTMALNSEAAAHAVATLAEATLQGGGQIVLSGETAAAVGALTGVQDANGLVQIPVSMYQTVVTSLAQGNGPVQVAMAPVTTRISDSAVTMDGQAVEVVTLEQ
# Procedure, shortened: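 Endogenous NRF1-driven reporter transcription in transfected HepG2 cells after 24 h treatment. Readout: RT-PCR products, 6-FAM labelled and resolved by capillary electrophoresis; changes fitted both directions relative to DMSO.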
# [2] = ATG_NFI_CIS: Attagene CIS-FACTORIAL HepG2 Assay for human Nuclear Factor I (NFI) (AID 2282989); conditions: HepG2 cis-regulatory reporter, NFI response element transcription; actives raise or lower the signal
# Procedure, shortened: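 Multiplexed cis-reporter system in human HepG2 cells reports native TF activity as reporter mRNA induction 24 h post-dose. Fragments labelled with 6-FAM, HpaI-digested and resolved by capillary electrophoresis; activity fitted both directions versus DMSO.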
# [3] = biological target: Myc proto-oncogene protein (Homo sapiens) (UniProt P01106); assay: ATG_Myc_CIS: Attagene CIS-FACTORIAL HepG2 Assay for human Myelocytomatosis (Myc) Proto-Oncogene Transcription Factor (AID 2282990); conditions: HepG2, Attagene cis-reporter transcription factor activity; actives raise or lower the signal
# Myc proto-oncogene protein (Homo sapiens), sequence (P01106 whole entry, looked up): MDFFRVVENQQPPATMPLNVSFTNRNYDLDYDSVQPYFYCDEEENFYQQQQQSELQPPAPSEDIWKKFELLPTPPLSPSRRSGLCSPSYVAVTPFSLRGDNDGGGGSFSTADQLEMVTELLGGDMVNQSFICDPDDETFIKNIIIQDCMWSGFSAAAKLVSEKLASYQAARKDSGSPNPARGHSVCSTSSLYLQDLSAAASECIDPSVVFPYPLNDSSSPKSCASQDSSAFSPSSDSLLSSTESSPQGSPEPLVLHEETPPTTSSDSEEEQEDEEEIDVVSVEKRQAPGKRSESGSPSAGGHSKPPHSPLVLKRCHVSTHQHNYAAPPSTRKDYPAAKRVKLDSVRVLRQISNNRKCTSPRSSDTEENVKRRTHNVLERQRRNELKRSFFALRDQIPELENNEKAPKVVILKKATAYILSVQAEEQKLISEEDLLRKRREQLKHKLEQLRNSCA
# Procedure, shortened: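 HepG2, transient MRTU transfection (cis promoters, endogenous TFs); 24 h dosing; TriZol RNA → oligo(dT) RT → PCR → 6-FAM primer extension → HpaI cut → CE. Bidirectional fit vs DMSO.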
# [4] = ATG_NF_kB_CIS: Attagene CIS-FACTORIAL HepG2 Assay for human Nuclear Factor Kappa B (NF-kB) (AID 2282991); conditions: HepG2 Attagene cis-factorial NF-kB reporter mRNA; actives raise or lower the signal
# Procedure, shortened: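 Readout is reporter transcript level, gain or loss versus DMSO, measured 24 h post-dose via RT-PCR, fluorescent labelling and capillary electrophoresis. Human HepG2 liver cells carried transiently transfected CIS reporter constructs reflecting endogenous factors.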
# [5] = ATG_NRF2_ARE_CIS: Attagene CIS-FACTORIAL HepG2 Assay for human Nuclear Factor Erythroid 2 Related Factor 2 (NFR2) response to Antioxidant Response Elements (ARE) (AID 2282992); conditions: HepG2 Attagene ARE/NRF2 reporter, transcription factor activity; actives raise or lower the signal
# Procedure, shortened: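 Endogenous transcription factor activity read out as reporter transcript levels (RT-PCR plus capillary electrophoresis, fluorescence) in transiently transfected HepG2 cells. Measured at 24 h after dosing; gain or loss of signal fitted versus DMSO.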
# [6] = ATG_Oct_MLP_CIS: Attagene CIS-FACTORIAL HepG2 Assay for human Octamer-Binding Transcription Factor (Oct) (AID 2282993); conditions: HepG2 Attagene cis-factorial Oct reporter, mRNA; actives raise or lower the signal
# Procedure, shortened: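 After 24 h compound exposure, transfected HepG2 cells were lysed for total RNA; reporter-specific cDNA was PCR-amplified, fluorescently labelled and sized by capillary electrophoresis. Bidirectional curve fitting used DMSO as baseline.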
# [7] = BSK_3C_TissueFactor: BioMAP Diversity Plus: 3C Assay for Tissue Factor Biomarker Activity (AID 2282997); conditions: BioMAP 3C HUVEC, tissue factor biomarker readout; actives raise or lower the signal
# Procedure, shortened: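 In this endothelial system, HUVEC are treated for 24 h and Tissue Factor is assessed by ELISA, normalised to DMSO.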
# [8] = BSK_3C_uPAR: BioMAP Diversity Plus: 3C Assay for Urokinase-type plasminogen activator receptor (uPAR) Biomarker Activity (AID 2282998); conditions: BioMAP 3C HUVEC, uPAR biomarker ELISA; actives raise or lower the signal
# Procedure, shortened: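 Values derive from bidirectional curve fitting relative to DMSO, which served as baseline of activity. uPAR was measured by ELISA in human umbilical vein endothelial primary cultures 24 h after compound addition.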
# [9] = BSK_3C_VCAM1: BioMAP Diversity Plus: 3C Assay for Vascular cell adhesion molecule 1 (VCAM1) Biomarker Activity (AID 2282999); conditions: BioMAP 3C HUVEC, VCAM1 ELISA, cytokine-stimulated; actives raise or lower the signal
# Procedure, shortened: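 Activity fitted in both directions relative to DMSO, with ELISA measurement of the surface marker on primary HUVEC (3C) at 24 h post-treatment; parallel SRB staining (0.1% SRB, TCA-fixed, 560 nm) flagged overt cytotoxicity.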
# [10] = BSK_4H_Eotaxin3: BioMAP Diversity Plus: 4H Assay for Eotaxin 3 Biomarker Activity (AID 2283000); conditions: primary human endothelial cells (HUVEC); actives raise or lower the signal;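 for outcome: CCL26 protein level quantified by ELISA in parallel with SRB cytotoxicity check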
# Procedure, shortened: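 ELISA quantitation of CCL26 (Eotaxin-3) protein from chemically dosed human vascular endothelial cells at 24 h; increases and decreases both scored relative to DMSO-treated baseline.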
# [11] = read-out: Intercellular Adhesion Molecule 1 (ICAM1), ICAM1 (gene 3383); assay: BSK_3C_ICAM1: BioMAP Diversity Plus: 3C Assay for Intercellular Adhesion Molecule 1 (ICAM1) Biomarker Activity (AID 2283003); conditions: primary human endothelial cells (HUVEC); actives raise or lower the signal
# Procedure, shortened: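 Using DMSO as baseline, bidirectional curve fitting was applied to ICAM-1 ELISA signals from HUVEC in the 3C system, measured 24 h after compound addition.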
# [12] = biological target: Retinoic acid receptor alpha (Homo sapiens) (UniProt P10276); assay: ATG_RARa_TRANS: Attagene TRANS-FACTORIAL HepG2 Assay for human Retinoic Acid Receptor alpha (RARa) (AID 2283005; active = hit-call score of the fitted dose curve at least 0.9, where 1 is the maximum;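 for AC50: potency for increased reporter signal meaning RARa activation over DMSO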)
# Retinoic acid receptor alpha (Homo sapiens), sequence (P10276 whole entry, looked up, the tested form may be a part): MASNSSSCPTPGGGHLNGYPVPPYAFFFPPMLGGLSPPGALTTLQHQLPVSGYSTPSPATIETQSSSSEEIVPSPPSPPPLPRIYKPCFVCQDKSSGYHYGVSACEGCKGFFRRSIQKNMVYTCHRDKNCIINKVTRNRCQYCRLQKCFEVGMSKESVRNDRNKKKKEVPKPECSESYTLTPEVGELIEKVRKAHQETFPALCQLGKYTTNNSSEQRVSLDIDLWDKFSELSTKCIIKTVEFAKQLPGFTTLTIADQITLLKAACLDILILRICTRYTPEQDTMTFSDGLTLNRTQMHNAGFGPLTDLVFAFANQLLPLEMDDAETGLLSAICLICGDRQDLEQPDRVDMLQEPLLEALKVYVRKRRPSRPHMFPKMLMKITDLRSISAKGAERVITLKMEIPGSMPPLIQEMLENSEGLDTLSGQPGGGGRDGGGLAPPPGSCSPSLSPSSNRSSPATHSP
# Procedure, shortened: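 Reporter transcripts, measured by RT-PCR with fluorescent labeling and capillary electrophoresis after 24 h dosing, reflect activity of an exogenous human RARa–GAL4 fusion in transiently transfected HepG2. Fitted for increase relative to DMSO.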
# [13] = BSK_3C_Proliferation: Cell Proliferation Assessment in the BioMAP Diversity Plus: 3C Assay (AID 2283006); conditions: primary human endothelial cells (HUVEC);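 for AC50: potency may reflect either rise or fall in cell number versus DMSO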
# Procedure, shortened: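 Measured here: sulforhodamine B (0.1%) staining of TCA-fixed sub-confluent umbilical vein endothelial cultures 48 h post-dosing, absorbance 560 nm. DMSO served as negative control and baseline; both signal gain and loss were modelled.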
# [14] = biological target: Peroxisome proliferator-activated receptor gamma (Homo sapiens) (UniProt P37231); assay: ATG_PPARg_TRANS: Attagene TRANS-FACTORIAL HepG2 Assay for human Peroxisome Proliferator-activated Receptor-gamma (PPARg) (AID 2283007; active = hit-call score of the fitted dose curve at least 0.9, where 1 is the maximum)
# Peroxisome proliferator-activated receptor gamma (Homo sapiens), sequence (P37231 whole entry, looked up, the tested form may be a part): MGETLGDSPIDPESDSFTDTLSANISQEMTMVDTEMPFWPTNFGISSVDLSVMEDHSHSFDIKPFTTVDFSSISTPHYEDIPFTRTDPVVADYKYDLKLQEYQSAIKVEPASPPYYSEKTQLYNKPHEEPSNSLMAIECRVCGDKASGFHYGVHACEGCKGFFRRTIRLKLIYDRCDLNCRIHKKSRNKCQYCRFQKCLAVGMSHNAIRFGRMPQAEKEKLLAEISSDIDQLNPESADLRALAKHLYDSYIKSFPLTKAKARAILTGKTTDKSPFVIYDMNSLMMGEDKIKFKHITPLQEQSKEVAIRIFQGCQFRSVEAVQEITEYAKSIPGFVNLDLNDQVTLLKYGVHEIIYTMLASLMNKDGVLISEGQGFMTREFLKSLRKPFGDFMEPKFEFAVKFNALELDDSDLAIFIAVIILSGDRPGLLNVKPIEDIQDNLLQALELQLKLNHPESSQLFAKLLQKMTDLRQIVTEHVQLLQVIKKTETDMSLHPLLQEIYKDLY
# Procedure, shortened: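 After 24 h of chemical exposure, transfected HepG2 cells carrying PPARγ-Gal4 chimera reporter constructs are lysed for RNA. Reporter transcripts are measured by RT-PCR and capillary electrophoresis with fluorescent labelling, and gain of signal is fitted versus DMSO.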
# [15] = biological target: Nuclear receptor subfamily 1 group I member 2 (Homo sapiens) (UniProt O75469); assay: ATG_PXR_TRANS: Attagene TRANS-FACTORIAL HepG2 Assay for human Pregnane X Receptor (PXR) (AID 2283008; active = hit-call score of the fitted dose curve at least 0.9, where 1 is the maximum)
# Nuclear receptor subfamily 1 group I member 2 (Homo sapiens), sequence (O75469 whole entry, looked up, the tested form may be a part): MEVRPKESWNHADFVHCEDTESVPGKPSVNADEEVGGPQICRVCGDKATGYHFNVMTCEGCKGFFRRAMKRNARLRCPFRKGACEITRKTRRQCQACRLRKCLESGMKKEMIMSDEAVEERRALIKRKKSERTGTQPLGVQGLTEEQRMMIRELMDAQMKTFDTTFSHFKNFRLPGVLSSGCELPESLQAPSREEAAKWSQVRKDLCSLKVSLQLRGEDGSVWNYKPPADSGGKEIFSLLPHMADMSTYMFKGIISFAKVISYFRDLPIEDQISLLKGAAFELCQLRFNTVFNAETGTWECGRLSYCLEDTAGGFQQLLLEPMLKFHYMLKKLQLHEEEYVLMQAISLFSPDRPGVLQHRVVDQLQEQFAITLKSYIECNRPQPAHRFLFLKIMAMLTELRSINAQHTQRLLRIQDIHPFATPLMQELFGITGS
# Procedure, shortened: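 Transactivation by exogenous PXR–GAL4 fusion measured as reporter transcript induction after 24 h compound treatment of transfected human HepG2 cells. Read-out via RT-PCR and capillary electrophoresis of labelled fragments, fitted upward relative to DMSO.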
# [16] = biological target: Cellular tumor antigen p53 (Homo sapiens) (UniProt P04637); assay: ATG_p53_CIS: Attagene CIS-FACTORIAL HepG2 Assay for human p53 Transcription Factor (AID 2282994); conditions: HepG2 p53 cis-element reporter, Attagene mRNA; actives raise or lower the signal
# Cellular tumor antigen p53 (Homo sapiens), sequence (P04637 whole entry, looked up): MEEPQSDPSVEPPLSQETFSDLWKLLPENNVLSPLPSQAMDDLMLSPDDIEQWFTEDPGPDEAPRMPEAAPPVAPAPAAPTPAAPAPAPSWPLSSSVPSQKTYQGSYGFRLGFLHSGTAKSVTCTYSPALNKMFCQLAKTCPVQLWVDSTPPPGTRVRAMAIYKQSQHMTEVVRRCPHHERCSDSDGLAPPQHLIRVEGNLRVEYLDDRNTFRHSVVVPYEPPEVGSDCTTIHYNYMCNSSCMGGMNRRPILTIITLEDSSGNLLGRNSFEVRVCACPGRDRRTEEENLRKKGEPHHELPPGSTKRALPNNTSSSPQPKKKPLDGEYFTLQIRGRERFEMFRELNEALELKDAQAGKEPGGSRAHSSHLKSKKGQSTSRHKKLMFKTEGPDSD
# Procedure, shortened: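 Endogenous p53 activity read in transiently transfected HepG2 from a cis-element-driven reporter transcript after 24 h exposure. RNA reverse-transcribed, PCR-amplified, fluorescently labelled and sized by capillary electrophoresis; gain or loss fitted against DMSO baseline.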
# [17] = biological target: human Retinoic Acid Receptor beta (RARb), RARB (gene 5915) (UniProt P10826); assay: ATG_RARb_TRANS: Attagene TRANS-FACTORIAL HepG2 Assay for human Retinoic Acid Receptor beta (AID 2283004; active = hit-call score of the fitted dose curve at least 0.9, where 1 is the maximum)
# human Retinoic Acid Receptor beta (RARb), RARB (gene 5915), sequence (P10826 whole entry, looked up, the tested form may be a part): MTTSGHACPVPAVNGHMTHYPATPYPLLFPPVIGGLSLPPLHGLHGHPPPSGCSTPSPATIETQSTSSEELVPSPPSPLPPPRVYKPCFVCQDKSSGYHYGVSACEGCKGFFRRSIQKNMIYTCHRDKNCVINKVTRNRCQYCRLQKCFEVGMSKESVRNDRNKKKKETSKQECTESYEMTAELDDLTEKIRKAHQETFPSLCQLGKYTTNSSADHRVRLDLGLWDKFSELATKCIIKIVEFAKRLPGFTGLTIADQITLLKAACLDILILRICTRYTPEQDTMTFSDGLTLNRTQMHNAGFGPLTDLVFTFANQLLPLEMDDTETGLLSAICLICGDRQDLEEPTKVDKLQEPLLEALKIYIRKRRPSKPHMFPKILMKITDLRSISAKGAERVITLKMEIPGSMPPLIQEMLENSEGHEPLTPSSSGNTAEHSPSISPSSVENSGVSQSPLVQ
# Procedure, shortened: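 Fluorescent capillary-electrophoresis detection of GAL4-UAS reporter mRNA defines the endpoint, with induction over DMSO-treated wells scored as activity. Transiently transfected human hepatoma HepG2 cells expressing exogenous NR–Gal4 proteins are exposed to test chemicals for 24 h.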
# [18] = biological target: human RAR-related Orphan Receptor beta (RORb), RORB (gene 6096) (UniProt Q92753); assay: ATG_RORb_TRANS: Attagene TRANS-FACTORIAL HepG2 Assay for human RAR-related Orphan Receptor beta (RORb) (AID 2283010; active = hit-call score of the fitted dose curve at least 0.9, where 1 is the maximum)
# human RAR-related Orphan Receptor beta (RORb), RORB (gene 6096), sequence (Q92753 whole entry, looked up, the tested form may be a part): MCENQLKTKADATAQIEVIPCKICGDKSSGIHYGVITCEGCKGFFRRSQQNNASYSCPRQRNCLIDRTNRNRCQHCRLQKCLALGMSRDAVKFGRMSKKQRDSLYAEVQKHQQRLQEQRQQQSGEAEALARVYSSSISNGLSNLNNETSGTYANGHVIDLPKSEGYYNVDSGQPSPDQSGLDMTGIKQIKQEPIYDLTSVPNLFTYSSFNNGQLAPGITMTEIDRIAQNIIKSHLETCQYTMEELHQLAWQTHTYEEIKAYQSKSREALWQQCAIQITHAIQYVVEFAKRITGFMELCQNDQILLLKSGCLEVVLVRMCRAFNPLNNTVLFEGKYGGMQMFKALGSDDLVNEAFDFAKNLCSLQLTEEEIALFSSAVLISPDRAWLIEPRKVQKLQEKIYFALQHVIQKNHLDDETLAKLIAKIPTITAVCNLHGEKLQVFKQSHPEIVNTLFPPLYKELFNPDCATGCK
# Procedure, shortened: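 Multiplexed transcription-factor reporter assay: HepG2 cells transiently carrying NR-Gal4/GAL4-UAS constructs, 24 h treatment, mRNA quantified by RT-PCR plus capillary electrophoresis fluorescence; activity scored as induction over DMSO.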
# [19] = biological target: human RAR-related Orphan Receptor gamma (RORg), RORC (gene 6097) (UniProt P51449); assay: ATG_RORg_TRANS: Attagene TRANS-FACTORIAL HepG2 Assay for human RAR-related Orphan Receptor gamma (RORg) (AID 2283011; active = hit-call score of the fitted dose curve at least 0.9, where 1 is the maximum)
# human RAR-related Orphan Receptor gamma (RORg), RORC (gene 6097), sequence (P51449 whole entry, looked up, the tested form may be a part): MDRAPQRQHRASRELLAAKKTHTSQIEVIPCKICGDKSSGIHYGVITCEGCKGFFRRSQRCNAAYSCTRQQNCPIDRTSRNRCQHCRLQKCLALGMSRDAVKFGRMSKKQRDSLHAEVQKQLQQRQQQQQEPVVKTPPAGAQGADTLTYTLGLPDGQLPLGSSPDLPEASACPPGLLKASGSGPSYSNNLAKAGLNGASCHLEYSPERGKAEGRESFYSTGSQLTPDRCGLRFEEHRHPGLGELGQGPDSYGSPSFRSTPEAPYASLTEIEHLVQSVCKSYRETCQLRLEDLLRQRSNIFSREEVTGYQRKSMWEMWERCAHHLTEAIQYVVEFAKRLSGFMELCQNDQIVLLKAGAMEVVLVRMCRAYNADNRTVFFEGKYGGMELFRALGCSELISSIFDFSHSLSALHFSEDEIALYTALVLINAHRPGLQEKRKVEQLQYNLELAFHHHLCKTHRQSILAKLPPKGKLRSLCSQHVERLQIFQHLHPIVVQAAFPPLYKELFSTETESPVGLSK
# Procedure, shortened: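 Chimeric RORg-Gal4 transactivation in transfected HepG2; 24 h exposure; RT-PCR/capillary electrophoresis readout of reporter mRNA, DMSO baseline.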
# [20] = biological target: human Retinoic Acid Receptor gamma (RARg), RARG (gene 5916) (UniProt P13631); assay: ATG_RARg_TRANS: Attagene TRANS-FACTORIAL HepG2 Assay for human Retinoic Acid Receptor gamma (RARg) (AID 2283009; active = hit-call score of the fitted dose curve at least 0.9, where 1 is the maximum)
# human Retinoic Acid Receptor gamma (RARg), RARG (gene 5916), sequence (P13631 whole entry, looked up, the tested form may be a part): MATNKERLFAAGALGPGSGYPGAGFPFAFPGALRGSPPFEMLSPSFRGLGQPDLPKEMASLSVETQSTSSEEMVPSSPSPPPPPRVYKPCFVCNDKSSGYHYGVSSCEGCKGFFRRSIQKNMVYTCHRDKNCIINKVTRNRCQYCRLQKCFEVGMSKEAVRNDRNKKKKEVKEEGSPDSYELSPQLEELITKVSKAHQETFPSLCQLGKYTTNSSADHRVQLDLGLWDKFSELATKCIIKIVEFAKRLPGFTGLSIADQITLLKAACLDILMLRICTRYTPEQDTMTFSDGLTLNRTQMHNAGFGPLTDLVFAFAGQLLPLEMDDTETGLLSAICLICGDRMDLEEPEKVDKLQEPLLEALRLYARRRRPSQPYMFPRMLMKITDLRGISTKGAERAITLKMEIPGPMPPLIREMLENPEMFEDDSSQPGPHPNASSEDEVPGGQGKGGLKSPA
# Procedure, shortened: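 Gain-of-signal relative to DMSO is reported from fluorescent capillary electrophoresis of RT-PCR reporter products. These came from HepG2 cells expressing transfected RARg-GAL4 chimeras with UAS reporters, harvested 24 h after dosing.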
smiles,measurement,setting,value
CCOCN(C(=O)CCl)c1c(C)cccc1CC,outcome,[1],inactive
same,outcome,[2],inactive
same,outcome,[3],inactive
same,outcome,[4],inactive
same,AC50,[5],1.21 µM (active)
same,outcome,[6],inactive
same,outcome,[7],inactive
same,outcome,[8],inactive
same,AC50,[9],14.3 µM (active)
same,AC50,[10],35.3 µM (active)
same,outcome,[11],inactive
same,outcome,[12],inactive
same,AC50,[13],15.5 µM (active)
same,AC50,[14],1.23 µM (active)
same,outcome,[15],inactive
CNC(=O)Oc1cccc(N=CN(C)C)c1,outcome,[1],inactive
same,AC50,[2],82.3 µM (active)
same,outcome,[3],inactive
same,AC50,[5],50 µM (active)
same,AC50,[6],25.7 µM (active)
same,outcome,[16],inactive
same,outcome,[7],inactive
same,outcome,[8],inactive
same,AC50,[9],29 µM (active)
same,outcome,[10],inactive
same,outcome,[11],inactive
same,outcome,[17],inactive
same,outcome,[12],inactive
same,outcome,[13],inactive
same,outcome,[14],inactive
same,outcome,[15],inactive
same,outcome,[18],inactive
CNC(=O)CSP(=S)(OC)OC,outcome,[1],inactive
same,outcome,[2],inactive
same,outcome,[3],inactive
same,outcome,[5],inactive
same,outcome,[6],inactive
same,outcome,[7],inactive
same,outcome,[8],inactive
same,outcome,[9],inactive
same,outcome,[10],inactive
same,outcome,[11],inactive
same,outcome,[13],inactive
same,outcome,[14],inactive
same,outcome,[15],inactive
same,outcome,[18],inactive
same,outcome,[19],inactive
O=C(O)COc1ccc(Cl)cc1Cl,outcome,[1],inactive
same,outcome,[2],inactive
same,outcome,[3],inactive
same,outcome,[5],inactive
same,outcome,[6],inactive
same,outcome,[7],inactive
same,outcome,[8],inactive
same,outcome,[9],inactive
same,outcome,[10],inactive
same,outcome,[11],inactive
same,outcome,[13],inactive
same,outcome,[15],inactive
same,outcome,[18],inactive
COP(=S)(OC)Oc1ccc([N+](=O)[O-])cc1,outcome,[1],inactive
same,outcome,[2],inactive
same,outcome,[3],inactive
same,outcome,[4],inactive
same,outcome,[5],inactive
same,outcome,[6],inactive
same,outcome,[7],inactive
same,AC50,[8],33.1 µM (active)
same,outcome,[9],inactive
same,outcome,[10],inactive
same,outcome,[11],inactive
same,outcome,[13],inactive
same,outcome,[14],inactive
same,outcome,[15],inactive
same,outcome,[20],inactive
O=C(NC(=O)c1c(F)cccc1F)Nc1ccc(OC(F)(F)C(F)OC(F)(F)F)c(Cl)c1 (centres undefined),outcome,[1],inactive
same,outcome,[2],inactive
same,outcome,[3],inactive
same,outcome,[4],inactive
same,AC50,[5],13.8 µM (active)
same,AC50,[6],19.9 µM (active)
same,outcome,[7],inactive
same,outcome,[8],inactive
same,outcome,[9],inactive
same,outcome,[10],inactive
same,outcome,[11],inactive
same,outcome,[13],inactive
same,outcome,[14],inactive
CCCN(CCOc1c(Cl)cc(Cl)cc1Cl)C(=O)n1ccnc1,outcome,[1],inactive
same,outcome,[2],inactive
same,outcome,[3],inactive
same,AC50,[5],4.52 µM (active)
same,outcome,[5],inactive
same,AC50,[6],11.1 µM (active)
same,outcome,[6],inactive
same,outcome,[7],inactive
same,outcome,[8],inactive
same,outcome,[9],inactive
same,outcome,[10],inactive
same,outcome,[11],inactive
same,outcome,[17],inactive
same,AC50,[12],2.5 µM (active)
same,outcome,[12],inactive
same,AC50,[13],26.7 µM (active)
same,outcome,[14],inactive
same,AC50,[15],2.96 µM (active)
same,outcome,[15],inactive
same,outcome,[20],inactive
same,outcome,[19],inactive
